Experiment [1] addresses Guanine nucleotide-binding protein G(i) subunit alpha-1 (Homo sapiens) (UniProt P63096). Put plainly: qHTS Assay for Inhibitors of RGS12 GoLoco Motif Activity (Green Fluorophore) (AID 879).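 Further: negative values mean loss of peptide binding seen as reduced polarization.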 The settings on record: Galphai1/FITC-RGS12 GoLoco peptide, fluorescence polarization; series mostly up to 57.1 µM. Summed up: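 Fluorescence polarization assay: 50 nM Gαi1 with 10 nM FITC-labeled RGS12 GoLoco peptide in 10 mM Tris pH 7.5, 150 mM NaCl, 0.1 mM GDP, 0.05% NP40, 10 min at room temperature with compound.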
(In general: Quantitative high-throughput screening tests each substance at several concentrations.)

For experiment [2], the target named is Cytochrome P450 3A4 (Homo sapiens) (UniProt P08684). Nature of the experiment: qHTS Assay for Activators of Cytochrome P450 3A4 (AID 885). Further: nearly all actives have a fitted effect of over 65% in size. The conditions noted are these: recombinant CYP3A4, Luciferin-PPXE luminescence, 60 min; series mostly up to 57.1 µM. Summed up: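 Quantitative HTS format: compounds preincubated with 20nM human CYP3A4 and Luciferin-PPXE substrate at KM, reaction started by NADPH regeneration, stopped after 60 min, luciferase luminescence read 20 min later.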

The target of experiment [3] is Cytochrome P450 2D6 (Homo sapiens) (UniProt P10635). Nature of the experiment: qHTS Assay for Inhibitors and Substrates of Cytochrome P450 2D6 (AID 891). Further: nearly all actives have a fitted effect of over 60% in size. Further: potency means the concentration at half of the fitted maximal effect. The settings on record: recombinant CYP2D6, luciferin-ME EGE luminescence; series mostly up to 57.1 µM. An outline of the steps:
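Human CYP2D6 (5 nM) with 30 uM Luciferin-ME EGE (at Km) in 100 mM KPO4, compound preincubated 10 min, then NADPH regeneration system for 60 min at room temperature. Luciferin read by luminescence; normalized to 1.43 uM quinidine.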

Experiment [4] in a line: Confirmation and Secondary Assay for Modulators of Hemoglobin Beta Chain Splicing at IVS2 654 locus (AID 910).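 Further: HeLa cells stably carrying EGFP split by mutant beta-globin IVS2-654 intron.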 The settings on record: HeLa EGFP-654 splicing reporter, GFP fluorescence, 48 h; series mostly up to 46.1 µM. An outline of the steps:
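HeLa cells stably expressing EGFP interrupted by β-globin IVS2-654 intron, seeded overnight in Opti-MEM/2% FCS, then treated 2 days at 37 °C. Restored splicing read as total peak GFP intensity per well by laser scanning cytometry (488 nm excitation, 500–520 nm emission); 500 nM antisense PNA as control.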

The nature of experiment [5]: Confirmation and Secondary Assay for Modulators of Hemoglobin Beta Chain Splicing at IVS2 705 locus (AID 930).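 Further: HeLa cells stably expressing the EGFP-705 splicing reporter.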 The settings on record: HeLa EGFP-705 splicing reporter, GFP fluorescence, 48 h; series mostly up to 46.1 µM. Summed up:
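HeLa cells stably carrying EGFP interrupted by mutant beta-globin IVS2-705 intron (CMV-driven) were seeded at 500 cells/well, treated next day with compound for 2 days at 37C; corrected splicing restores EGFP, read as total peak GFP intensity per well.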

Experiment [6] deals with Pyruvate kinase (Leishmania mexicana) (UniProt Q27686). Nature of the experiment: qHTS Validation Assay for Inhibitors of Leishmania Mexicana Pyruvate Kinase (AID 945). Further: potency means the concentration at half of the fitted maximal effect. The conditions noted are these: purified L. mexicana pyruvate kinase, enzyme activity, E451W mutant enzyme; series mostly up to 57.5 µM. An outline of the steps: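 LmPYK E451W 0.2 nM; 0.5 mM PEP, 0.1 mM ADP, 7 mM MgCl2, 50 mM KCl, imidazole pH 7.2, 0.01% Tween 20, 0.05% BSA; 1 h RT; PKLight luminescence; DMSO-normalized.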

Experiment [7] deals with Cytochrome P450 2C9 (Homo sapiens) (UniProt P11712). Nature of the experiment: qHTS Assay for Inhibitors and Substrates of Cytochrome P450 2C9 (AID 883). Further: nearly all actives have a fitted effect of over 60% in size. The conditions noted are these: recombinant CYP2C9, luciferin-H luminescence, 60 min; series mostly up to 57.1 µM. An outline of the steps:
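10nM CYP2C9 + 100uM Luciferin-H (=KM), 25mM KPO4; cpd 10 min 37C; NADPH regen, 60 min 37C; stop/detect with P450 Glo-Buffer 20 min; luminescence. Norm. to 57uM sulphaphenazole as full inhibition.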

Experiment [8] can be described thus: qHTS Assay for Identification of Small Molecule Antagonists for NFkB Signaling Pathway (AID 895; active means well fitted inhibition curve with a large enough effect in the signal ratio, with a control signal flat, not every such curve was filed as active; the % refers to the signal ratio). The settings on record: NFkB beta-lactamase reporter cells, FRET ratio 460/530, stimulated with 10 pM TNF alpha; series mostly up to 38.3 µM. An outline of the steps:
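ME-180 NFkB-bla cells (beta-lactamase under NFkB response element), plated overnight, treated with compound then 10 pM TNF alpha (about EC50) for 5 hrs at 37 C. LiveBLAzer FRET read at 460/530 nm emission, 405 nm excitation.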

The target of experiment [9] is Cytochrome P450 2C19 (Homo sapiens) (UniProt P33261). Nature of the experiment: qHTS Assay for Inhibitors and Substrates of Cytochrome P450 2C19 (AID 899). Further: nearly all actives have a fitted effect of over 60% in size. Further: potency means the concentration at half of the fitted maximal effect. The settings on record: recombinant CYP2C19, luciferin-H EGE luminescence; series mostly up to 57.1 µM. Summed up: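 Luminescent read-out of luciferin formed from Luciferin-H EGE (10uM, equal to KM). Enzyme 5nM in 50mM KPO4; compound added, 10 min at 37C, then NADPH regenerating system for 60 min at 37C. Full inhibition defined by 57uM ketoconazole.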

Experiment [10] concerns the target Muscarinic acetylcholine receptor M1 (Rattus norvegicus) (UniProt P08482). Put plainly: qHTS Assay for Antagonists of Acetylcholine Muscarinic M1 Receptor: Measurement of IP-One Response (AID 944). Further: nearly all actives have a fitted effect of over 75% in size. The settings on record: CHO-M1 cells, IP-One HTRF, antagonist mode; series mostly up to 46.1 µM. An outline of the steps: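 CHO cells stably expressing rat M1, pretreated 10 min with compound, then stimulated 30 min with carbachol at EC80 (200 nM) in LiCl-containing buffer pH 7.4; IP1 accumulation read by HTRF competition (665/620 nm).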

The nature of experiment [11]: Cellular Toxicity (caspase-3) NIH 3T3 (AID 666).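 Further: caspase signal read after 16 h compound exposure.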 The conditions noted are these: NIH 3T3 caspase-3 activation, apoptosis/toxicity, 0% DMSO, 100% is 100 µM tamoxifen; series mostly up to 92.2 µM. An outline of the steps:
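Mouse NIH 3T3 fibroblasts (1000/well) treated 16 h at 37 C; caspase-3/7 activity measured by Caspase-Glo 3/7 luminescence after 20 min. Normalized to DMSO and 100 uM tamoxifen; AC50 from Hill fits.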

Experiment [12] can be described thus: Cellular Toxicity (caspase-3) Renal Proximal Tubule (AID 667).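 Further: cells exposed to compound for 16 hours at 37 °C before detection.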 The settings on record: renal proximal tubule cells, primary cells freshly taken from rat, solvent-only wells 0%, staurosporine 100%; series mostly up to 91.7 µM. An outline of the steps: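 Freshly isolated primary rat kidney proximal tubule cells, 1000/well, treated 16 hr at 37 °C, then Caspase-Glo 3/7 luminescence after 1 hr. Normalized to DMSO and 10 uM staurosporine; AC50 from Hill fit.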

The nature of experiment [13]: Cell Viability - LYMP2-001 (AID 921).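 Further: cells exposed to compound for 24 h at 37 °C; nearly all actives have a fitted effect of over 70% in size.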 The conditions noted are these: LYMP2-001 lymphoblastoid cell viability; series mostly up to 92.2 µM. Summed up: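 Human lymphoblastoid LYMP2-001 cells, 2500 per well, in complete medium, treated 24 h at 37 C. Viability from cellular ATP by CellTiter-Glo luminescence; AC50 from Hill-equation fits of qHTS concentration-response.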

Experiment [14] can be described thus: MultiTox-Fluor Cytotoxicity Assay - LYMP1-001 - Dead Cells (AID 946).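 Further: cells exposed to compound for 16 h.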 The conditions noted are these: LYMP1-001 lymphoblastoid cells, dead-cell protease fluorescence; series mostly up to 92.2 µM. An outline of the steps: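 In this qHTS, 15 uM tetraoctylammonium bromide defined 100% and DMSO defined basal activity. Lymphoblastoid cells (LYMP1-001, 2500 per well) received compound for 16 hr at 37 C before a fluorogenic dead-cell substrate readout at 485/520 nm.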

Experiment [15] in a line: MultiTox-Fluor Cytotoxicity Assay - LYMP1-001 - Live Cells (AID 947). The conditions noted are these: LYMP1-001 lymphoblastoid cells, live-cell protease fluorescence viability; series mostly up to 92.2 µM.
For experiment [16], the target named is Cytochrome P450 3A4 (Homo sapiens) (UniProt P08684). Put plainly: qHTS Assay for Inhibitors and Substrates of Cytochrome P450 3A4 (AID 884). Further: nearly all actives have a fitted effect of over 50% in size. The conditions noted are these: recombinant CYP3A4, Luciferin-PPXE luminescence; series mostly up to 57.1 µM. Summed up: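 20 nM human CYP3A4 with 25 uM Luciferin-PPXE (at KM) in 200 mM KPO4, preincubated 10 min with compound; NADPH regeneration started a 60 min RT reaction. Luciferin detected by luminescence, normalized to 57 uM ketoconazole as full inhibition.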

Several values for one entry are separate records, joined by “and”; a condition that tells them apart may be missing. Identical values can stand only once. Inconclusive results are not listed. Some compounds were tested as several samples or in several runs, with calls that do not always agree. Activity calls are given as the source filed them. Unless noted, the call rests on the fitted dose curve; in most records, active means well fitted curve in the direction sought with a large enough effect; inconclusive means small, poorly fitted or top-dose-only effect, or another doubt; inactive means no such curve, though single readings can be large; an effect the other way counts as inactive or inconclusive.

Chain of Guanine nucleotide-binding protein G(i) subunit alpha-1 (Homo sapiens) (P63096 whole entry, looked up): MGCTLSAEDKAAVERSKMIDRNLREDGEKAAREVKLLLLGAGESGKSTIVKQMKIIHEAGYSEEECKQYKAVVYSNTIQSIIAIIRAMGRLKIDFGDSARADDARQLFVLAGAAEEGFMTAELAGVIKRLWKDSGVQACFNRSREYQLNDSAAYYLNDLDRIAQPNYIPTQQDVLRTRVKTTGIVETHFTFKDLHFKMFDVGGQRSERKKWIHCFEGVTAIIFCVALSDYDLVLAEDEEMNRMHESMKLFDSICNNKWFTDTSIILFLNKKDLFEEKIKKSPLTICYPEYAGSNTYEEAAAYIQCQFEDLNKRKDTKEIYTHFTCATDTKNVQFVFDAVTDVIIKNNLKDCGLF
Chain of Pyruvate kinase (Leishmania mexicana) (Q27686 2-499 E452W): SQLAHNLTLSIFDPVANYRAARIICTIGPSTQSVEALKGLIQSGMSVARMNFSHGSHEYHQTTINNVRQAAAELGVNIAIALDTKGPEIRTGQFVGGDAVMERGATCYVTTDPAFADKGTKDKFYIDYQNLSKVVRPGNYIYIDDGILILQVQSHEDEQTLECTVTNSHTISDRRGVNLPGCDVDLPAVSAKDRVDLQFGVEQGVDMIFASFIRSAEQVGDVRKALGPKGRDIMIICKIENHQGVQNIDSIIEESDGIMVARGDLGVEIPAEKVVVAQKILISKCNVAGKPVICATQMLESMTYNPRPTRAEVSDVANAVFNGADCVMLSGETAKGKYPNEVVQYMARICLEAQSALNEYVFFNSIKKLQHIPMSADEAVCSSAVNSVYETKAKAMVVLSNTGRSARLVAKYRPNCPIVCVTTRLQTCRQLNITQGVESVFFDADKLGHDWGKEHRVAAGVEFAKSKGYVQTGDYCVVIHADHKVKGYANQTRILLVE
Chain of Cytochrome P450 3A4 (Homo sapiens) (P08684 whole entry, looked up): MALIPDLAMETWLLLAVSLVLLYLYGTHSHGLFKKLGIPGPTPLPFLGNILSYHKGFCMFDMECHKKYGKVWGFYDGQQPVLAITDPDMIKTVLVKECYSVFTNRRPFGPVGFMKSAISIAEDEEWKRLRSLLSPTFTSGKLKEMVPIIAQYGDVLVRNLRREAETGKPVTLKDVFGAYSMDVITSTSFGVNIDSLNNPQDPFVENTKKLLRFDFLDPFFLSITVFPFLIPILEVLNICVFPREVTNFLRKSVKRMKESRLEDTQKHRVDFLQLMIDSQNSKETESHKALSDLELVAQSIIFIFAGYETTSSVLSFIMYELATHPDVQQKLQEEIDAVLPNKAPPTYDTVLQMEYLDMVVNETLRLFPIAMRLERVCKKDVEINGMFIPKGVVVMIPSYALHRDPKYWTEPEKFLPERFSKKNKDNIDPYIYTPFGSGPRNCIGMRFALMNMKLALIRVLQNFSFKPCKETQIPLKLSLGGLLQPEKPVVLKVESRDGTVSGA
Chain of Cytochrome P450 2C9 (Homo sapiens) (P11712 whole entry, looked up): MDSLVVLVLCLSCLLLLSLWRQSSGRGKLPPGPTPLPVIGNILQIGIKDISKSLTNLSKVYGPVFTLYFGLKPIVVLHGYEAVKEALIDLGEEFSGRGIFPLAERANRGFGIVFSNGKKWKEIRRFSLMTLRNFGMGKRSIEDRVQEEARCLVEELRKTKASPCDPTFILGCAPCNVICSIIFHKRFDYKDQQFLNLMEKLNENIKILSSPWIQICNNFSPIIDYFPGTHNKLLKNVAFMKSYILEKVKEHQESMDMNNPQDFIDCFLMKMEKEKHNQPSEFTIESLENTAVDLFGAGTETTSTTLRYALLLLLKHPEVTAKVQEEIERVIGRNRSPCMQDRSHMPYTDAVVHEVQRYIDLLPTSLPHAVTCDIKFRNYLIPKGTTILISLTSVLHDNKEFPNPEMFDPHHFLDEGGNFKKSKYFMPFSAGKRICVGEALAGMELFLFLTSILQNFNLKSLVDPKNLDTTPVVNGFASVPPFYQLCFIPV
Chain of Cytochrome P450 2C19 (Homo sapiens) (P33261 whole entry, looked up): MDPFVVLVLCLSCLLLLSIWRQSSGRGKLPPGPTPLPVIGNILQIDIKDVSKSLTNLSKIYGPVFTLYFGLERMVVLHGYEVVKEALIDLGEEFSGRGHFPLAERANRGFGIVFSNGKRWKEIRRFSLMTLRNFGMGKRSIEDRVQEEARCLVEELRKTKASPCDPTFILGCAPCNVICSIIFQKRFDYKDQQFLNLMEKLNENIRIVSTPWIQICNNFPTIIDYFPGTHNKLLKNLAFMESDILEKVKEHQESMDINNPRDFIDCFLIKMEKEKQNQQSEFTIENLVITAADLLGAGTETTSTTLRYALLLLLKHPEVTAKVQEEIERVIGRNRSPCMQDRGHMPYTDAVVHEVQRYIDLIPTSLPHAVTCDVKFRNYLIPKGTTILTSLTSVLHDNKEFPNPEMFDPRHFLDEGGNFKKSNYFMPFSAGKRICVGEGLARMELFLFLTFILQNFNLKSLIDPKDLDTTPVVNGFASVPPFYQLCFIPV
Chain of Cytochrome P450 2D6 (Homo sapiens) (P10635 whole entry, looked up): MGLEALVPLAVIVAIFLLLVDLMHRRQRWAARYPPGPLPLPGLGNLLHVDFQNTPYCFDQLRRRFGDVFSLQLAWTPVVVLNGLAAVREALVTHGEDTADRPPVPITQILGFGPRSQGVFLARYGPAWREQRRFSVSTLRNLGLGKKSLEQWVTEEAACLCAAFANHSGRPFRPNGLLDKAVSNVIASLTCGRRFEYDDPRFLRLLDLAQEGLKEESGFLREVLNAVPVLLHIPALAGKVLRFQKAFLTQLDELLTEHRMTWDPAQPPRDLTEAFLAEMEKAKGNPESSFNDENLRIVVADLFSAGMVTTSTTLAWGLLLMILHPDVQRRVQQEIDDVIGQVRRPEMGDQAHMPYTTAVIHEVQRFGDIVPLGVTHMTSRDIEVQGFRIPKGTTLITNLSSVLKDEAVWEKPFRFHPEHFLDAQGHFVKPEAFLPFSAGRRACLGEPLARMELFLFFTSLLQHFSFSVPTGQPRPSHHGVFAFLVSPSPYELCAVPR
Chain of Muscarinic acetylcholine receptor M1 (Rattus norvegicus) (P08482 whole entry, looked up): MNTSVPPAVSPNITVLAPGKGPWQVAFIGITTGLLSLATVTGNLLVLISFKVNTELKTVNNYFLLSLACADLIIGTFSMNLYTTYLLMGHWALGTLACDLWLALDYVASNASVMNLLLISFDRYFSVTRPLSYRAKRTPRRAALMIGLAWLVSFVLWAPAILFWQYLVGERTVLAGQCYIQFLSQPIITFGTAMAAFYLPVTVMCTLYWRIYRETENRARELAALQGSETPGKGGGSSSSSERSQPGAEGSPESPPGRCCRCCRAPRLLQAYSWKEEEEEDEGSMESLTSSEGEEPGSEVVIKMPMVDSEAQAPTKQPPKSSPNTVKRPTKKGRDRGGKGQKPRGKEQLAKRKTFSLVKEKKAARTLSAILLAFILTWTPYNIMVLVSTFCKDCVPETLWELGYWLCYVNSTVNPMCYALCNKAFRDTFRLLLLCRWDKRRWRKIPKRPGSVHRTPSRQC

Regarding `Cc1cc(C(C)(C)C)cc(C)c1CC1=NCCN1`, the Potency entry in experiment [1], in experiment [2], in [4] and in experiment [6] was “inactive” in each case. Further, the Potency in experiment [3] is 3.98 µM (active). Besides, the compound was classed as inactive in experiment [5].
For `NC(=O)OCC(COC(N)=O)c1ccccc1`, the Potency entry in experiment [1], in [7], in [8], in experiment [9], in experiment [10] and in [6] was “inactive” each time. Moreover, the Potency entry in [3] is “inactive and 794 nM (active)”.
For `Clc1ccc(C(c2ccccc2Cl)C(Cl)Cl)cc1` (configuration not stated), the compound was classed as inactive in experiment [11], in [12], in experiment [13], in [5] and in [15]. In addition, the Potency result in [1], in [4], in [6] and in [14] was “inactive” in each case.
For the compound `Cc1cn([C@H]2C[C@H](N=[N+]=[N-])[C@@H](CO)O2)c(=O)[nH]c1=O`, the compound was called inactive in experiment [11], in [12], in experiment [13] and in experiment [15]. For the same compound, the Potency entry in experiment [14] was “inactive”.
Turning to `CC(COc1ccccc1)N(CCCl)Cc1ccccc1` (configuration not stated), the compound was called inactive in experiment [11], in experiment [5] and in [15]. Besides, the Potency result in experiment [2], in experiment [4] and in experiment [14] was “inactive” throughout.
As for `Cn1c(=O)c2[nH]cnc2n(C)c1=O`, the result in experiment [11], in experiment [12], in [16], in experiment [13], in experiment [5] and in [15] was inactive. The Potency result in experiment [8] and in experiment [14] was “inactive” throughout.
As to `COc1ccc2c(c1)c(CC(=O)O)c(C)n2C(=O)c1ccc(Cl)cc1`, the outcome in experiment [11], in experiment [12], in experiment [16], in experiment [5] and in experiment [15] was inactive. Moreover, the Potency entry in experiment [3], in experiment [9] and in experiment [14] was “inactive” throughout.
On to `COc1ccc(CCN(C)CCCC(C#N)(c2ccc(OC)c(OC)c2)C(C)C)cc1OC` (configuration not stated), for which the result in experiment [11], in experiment [12] and in experiment [15] was inactive. In addition, the Potency entry in experiment [14] is “inactive”.
`CN(Cc1cnc2nc(N)nc(N)c2n1)c1ccc(C(=O)N[C@@H](CCC(=O)O)C(=O)O)cc1`: the Potency result in experiment [1] and in experiment [6] was “inactive” each time. Besides, the result in experiment [16] was inactive.
Consider `O=c1c(-c2ccc(O)cc2)coc2cc(O)cc(O)c12`, for which the call in [11], in [12], in [13], in experiment [5] and in experiment [15] was inactive. The Potency result in experiment [7], in experiment [2], in [3] and in experiment [14] was “inactive” in each case. The Potency result in [9] is “inactive and 20 µM (active)”; in experiment [6], 12.6 µM (active).

The values are drawn from PubChem BioAssay (NCATS).
